Measured values: the supplement of paper PMC6555819

What was measured:
Assay in all cases: PBM binding z-score (relative to random genomic background probes); higher = stronger binding; sequences stand for … in GC…GCGATTGACAGCGTAGAATGAAGG
[1] = test system: FXR:RXRa (NR concentration 270 nM, RXRa partner concentration 90 nM)
Summary of the method: (§1)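 The probes on custom Agilent 4×180K protein-binding microarrays were double-stranded, with 34-nt variable regions bearing direct-repeat seeds, single-nucleotide variants, half-site ablations and random human genomic background sequences. Incubation lasted 1 h with ligand-free nuclear receptor dimers in PBS pH 7.4, 2% milk, 0.02% Triton X-100, 1 mM DTT, 0.2 mg/mL BSA and 0.4 mg/ml salmon testes DNA. Antibodies against each partner (one per run) detected bound dimers, and fluorescence scans were regression-normalized. Binding z-scores take the random background probes as reference.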

[2] = test system: LXRa:RXRa (NR concentration 270 nM, RXRa partner concentration 90 nM)
Summary of the method: as §1

[3] = test system: LXRa homodimer (NR concentration 270 nM)
Summary of the method: as §1

[4] = test system: LXRb:RXRa (NR concentration 270 nM, RXRa partner concentration 90 nM)
Summary of the method: as §1

[5] = test system: LXRb homodimer (NR concentration 270 nM)
Summary of the method: as §1

[6] = test system: PPARa:RXRa (NR concentration 270 nM, RXRa partner concentration 90 nM)
Summary of the method: as §1

[7] = test system: PPARg:RXRa (NR concentration 180 nM, RXRa partner concentration 90 nM)
Summary of the method: as §1

[8] = test system: PPARg:RXRa 270nM:90nM, anti-RXR (NR concentration 270 nM, RXRa partner concentration 90 nM)
Summary of the method: as §1

[9] = test system: PPARg:RXRa 30nM:10nM, anti-RXR (NR concentration 30 nM, RXRa partner concentration 10 nM)
Summary of the method: as §1

[10] = test system: PPARg:RXRa 90nM:30nM, anti-RXR (NR concentration 90 nM, RXRa partner concentration 30 nM)
Summary of the method: as §1

[11] = test system: PPARg:RXRa DBDmut IVT, anti-RXR (DBD mutation: RXRa K156A/R161A, NR concentration 270 nM, RXRa partner concentration 90 nM)
Summary of the method: as §1

[12] = test system: PPARg:RXRa IVT, anti-PPARg (NR concentration 270 nM, RXRa partner concentration 90 nM)
Summary of the method: as §1

[13] = test system: PPARg DBDmut:RXRa IVT, anti-PPARg (DBD mutation: PPARg1 K132A/R137A, NR concentration 270 nM, RXRa partner concentration 90 nM)
Summary of the method: as §1

[14] = test system: PPARg DBDmut IVT, anti-PPARg (DBD mutation: PPARg1 K132A/R137A, NR concentration 270 nM)
Summary of the method: as §1

[15] = test system: PPARg homodimer (NR concentration 180 nM)
Summary of the method: as §1

[16] = test system: PXR:RXRa (NR concentration 270 nM, RXRa partner concentration 90 nM)
Summary of the method: as §1

[17] = test system: PXR homodimer (NR concentration 270 nM)
Summary of the method: as §1

[18] = test system: RARa:RXR (NR concentration 270 nM, RXRa partner concentration 90 nM)
Summary of the method: as §1

[19] = test system: RARa homodimer (NR concentration 270 nM)
Summary of the method: as §1

[20] = test system: RARb:RXRa (NR concentration 270 nM, RXRa partner concentration 90 nM)
Summary of the method: as §1

Sequence | PBM binding z-score [1] | PBM binding z-score [2] | PBM binding z-score [3] | PBM binding z-score [4] | PBM binding z-score [5] | PBM binding z-score [6] | PBM binding z-score [7] | PBM binding z-score [8] | PBM binding z-score [9] | PBM binding z-score [10] | PBM binding z-score [11] | PBM binding z-score [12] | PBM binding z-score [13] | PBM binding z-score [14] | PBM binding z-score [15] | PBM binding z-score [16] | PBM binding z-score [17] | PBM binding z-score [18] | PBM binding z-score [19] | PBM binding z-score [20]
CCGACCGGGGCATAAGGTTACCATAAGCCAGCCC | 0.604 | 1.92 | -0.254 | 0.72 | -1.04 | 1.75 | 1.09 | 1.45 | -0.188 | 0.731 | 0.165 | 0.416 | -0.828 | -1.51 | 0.811 | 0.533 | -0.0926 | 1.79 | -0.565 | 1.8
CCTTACGGGTCACTGAAAGGTTATAGCATTTGGA | 5.83 | 4.87 | 0.976 | 4.17 | 0.221 | 5.59 | 5.13 | 5.03 | 2.12 | 3.38 | 2.95 | 4.1 | 1 | 1.09 | 3.7 | 5.03 | 0.223 | 6.33 | 0.617 | 4.51
AGAACGAGGGCACGCTGAGTTGATAGCGGAGTAG | 1.07 | 0.591 | -0.337 | 0.0446 | -0.975 | 1.83 | 1.78 | 1.71 | -0.0619 | 0.703 | 4.05 | 3.75 | 0.375 | 0.0426 | 0.25 | 1.35 | 0.0475 | 0.611 | 0.00108 | 2.42
CCTTCCGGGTCACGAGGTTATAGCACGACGAGCG | 5.95 | 4.51 | 0.67 | 3.92 | 0.139 | 5.88 | 7.46 | 6.88 | 3.82 | 6 | 5.56 | 6.43 | 0.639 | -0.0446 | 2.53 | 4.81 | 0.436 | 5.82 | 0.661 | 4.55
CTAACTAGGTCAGAACAGGACAGTGAAGGATGAT | 1.45 | 0.974 | 0.159 | 0.586 | -0.0139 | 3.16 | 6.17 | 4.91 | 2.43 | 4.19 | 7.81 | 7.46 | 1.78 | 0.779 | 1.28 | 0.958 | 0.15 | 0.805 | 0.43 | 2.94
TCATATAGGTAAATGCTGGGTGAAAGTCCGATCT | 1.03 | 1.11 | 0.288 | 0.818 | 0.924 | 1.38 | 0.836 | 2.2 | 3.63 | 3.26 | 4.13 | 2.63 | 0.471 | 0.976 | 1.04 | 0.606 | 0.456 | 0.833 | 1.19 | 0.495
TCTTGTAGATCAAAGGTTAAGAAAGCCGAAGCCT | 1.74 | 1.97 | -0.166 | 2.14 | -0.146 | 4.65 | 8.31 | 8.09 | 9.09 | 8.69 | 2.11 | 3.55 | 0.0229 | 0.863 | 1.18 | 2.02 | -0.0145 | 3.24 | 0.581 | 1.85
AGTCAAAGTTCAGGATGAGGTAACGTAAAGCACG | 4.14 | 3.93 | 1.07 | 2.02 | 0.238 | 3.58 | 4.66 | 4.92 | 2.26 | 3.84 | 0.224 | 2.35 | 0.915 | 0.721 | 2.23 | 3.14 | 1.49 | 3.09 | 0.768 | 4.37
TAGCCTAGGTCATGCGTGCCAGTATAGTGTCGGC | 4.03 | 3.31 | 0.471 | 1.75 | -0.0531 | 3.69 | 2.33 | 2.39 | 0.347 | 1.23 | 1.88 | 3.12 | 0.14 | 0.765 | 1.62 | 1.51 | -0.776 | 2.65 | -0.307 | 3.77
ATATGTAGGTTAACGGTCATTCAGGTTGGTTCGC | 2.12 | 2.46 | 2.98 | 2.2 | 1.2 | 5.22 | 9.32 | 8.6 | 7.82 | 9.3 | 8.01 | 8.1 | 3.09 | 2.01 | 2.2 | 1.84 | 0.701 | 2.01 | 0.573 | 2.41
ACTATTAGTTGTCTTAGGGCAACCGATACGACGC | 0.119 | 0.0228 | 0.27 | 0.0317 | 0.936 | -0.245 | 0.651 | 0.232 | 0.276 | 0.044 | 0.0563 | 0.447 | 1.35 | 1.18 | 0.545 | -0.171 | 0.0491 | -0.0308 | 0.604 | 0.618
GCGACTGGGGCAAAGCGGGTTACCATAAGGTTGG | 0.373 | -0.0696 | -0.512 | 0.27 | -0.709 | 1.42 | 1.15 | 1.47 | -0.245 | 0.845 | 4.18 | 3.67 | -0.432 | -0.894 | -0.11 | 0.293 | -0.451 | 0.625 | -0.887 | 0.922
TCTTGTAGATCAGCTGGTTAAGAAAGCTGGCCAA | 0.0372 | -0.146 | -0.717 | -0.0754 | -0.836 | 0.363 | -1.11 | 1.04 | 2.43 | 1.75 | 1.46 | -0.0157 | -0.253 | -0.0877 | -0.903 | 0.0917 | -0.51 | 0.0228 | -0.485 | -0.526
CCGACTGGGGCAAAGGTTACCCTACTCAGTACGA | 1.55 | 1.36 | 0.204 | 1.69 | -1.04 | 4.95 | 10.4 | 8.13 | 8.18 | 9.15 | 4.37 | 5.45 | -0.494 | -0.866 | 0.732 | 1.9 | -0.0869 | 3.02 | -0.235 | 2.1
CCGACTAGGGCAAGGTTACCATAACGCACAGCCA | 0.299 | 0.666 | -0.117 | 0.701 | -1.03 | 1.93 | 3.55 | 3.99 | 1.61 | 3.28 | 4.54 | 4.32 | -0.62 | -0.559 | 1.27 | 0.169 | -0.069 | 0.801 | 0.218 | 1.91
ATACCAAGATGATCGTGAGGTCGTTGATACTAAC | 1.11 | 0.576 | 0.456 | 0.892 | 0.0732 | 0.598 | 0.48 | -0.158 | 0.129 | -0.00184 | 0.165 | 0.114 | 0.181 | 0.947 | 0.378 | 1.67 | 1.32 | 1.35 | 0.361 | 0.547
CCTTACGGGTCACTCACAGGTTATAGCATTTGGA | 4.95 | 4.32 | 0.653 | 3.67 | 0.243 | 5.1 | 4.15 | 3.82 | 1.29 | 2.78 | 3.1 | 3.43 | 0.37 | 0.401 | 3.21 | 3.56 | 0.559 | 4.46 | 1.29 | 3.77
AATACAGGGTCAGTAGGCCAGAGTAGGTACGAAT | 3.97 | 3.63 | 0.625 | 2.61 | 0.737 | 4.47 | 5.91 | 5.01 | 1.93 | 3.86 | 3.22 | 4.8 | 1.82 | 0.929 | 1.97 | 1.86 | 0.246 | 2.94 | 1.18 | 3.92
